High-throughput results from PubChem.
Compounds with a hit are over-represented: about 7.3% of the library has one in this group of screens.
Luc counter = Counterscreen for Luciferase (Kinase-Glo TM) Inhibition; Luciferin 4-monooxygenase (Photuris pensylvanica), Q27757; Kinase-Glo luciferase, ATP luminescence, 8 min; Potency, µM (top dose mostly 38.3 µM), inactives show top-dose activity change, negative = inhibition, most hits filed as inhibitors; 200,000 tested, 0.28% active; AID 1379, 2008; further: on the % scale 0 is the no-effect control and ±100 the full control effect; nearly all actives have a fitted effect of over 60% in size
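Inhibition of Kinase-Glo luciferase light generation was assessed at 10 uM ATP in pH 7.2 imidazole buffer, with luminescence measured after eight minutes at ambient temperature.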
FLuc counter = qHTS profiling assay for firefly luciferase inhibitor/activator using purifed enzyme and Km concentrations of substrates (counterscreen for miR-21 project) | 360,000 tested, 6.9% active | Potency, µM (titrated, usually from 57.5 µM), for inactives: at the highest dose activity change, negative = inhibition, most hits filed as inhibitors | purified FLuc, Km substrates, luminescence inhibition | Luciferin 4-monooxygenase (Photinus pyralis), P08659;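 further: plate controls were vehicle for no effect and reference inhibitor for full effect; nearly all actives have a fitted effect of over 55% in size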
Target sequence (P08659 whole entry, looked up): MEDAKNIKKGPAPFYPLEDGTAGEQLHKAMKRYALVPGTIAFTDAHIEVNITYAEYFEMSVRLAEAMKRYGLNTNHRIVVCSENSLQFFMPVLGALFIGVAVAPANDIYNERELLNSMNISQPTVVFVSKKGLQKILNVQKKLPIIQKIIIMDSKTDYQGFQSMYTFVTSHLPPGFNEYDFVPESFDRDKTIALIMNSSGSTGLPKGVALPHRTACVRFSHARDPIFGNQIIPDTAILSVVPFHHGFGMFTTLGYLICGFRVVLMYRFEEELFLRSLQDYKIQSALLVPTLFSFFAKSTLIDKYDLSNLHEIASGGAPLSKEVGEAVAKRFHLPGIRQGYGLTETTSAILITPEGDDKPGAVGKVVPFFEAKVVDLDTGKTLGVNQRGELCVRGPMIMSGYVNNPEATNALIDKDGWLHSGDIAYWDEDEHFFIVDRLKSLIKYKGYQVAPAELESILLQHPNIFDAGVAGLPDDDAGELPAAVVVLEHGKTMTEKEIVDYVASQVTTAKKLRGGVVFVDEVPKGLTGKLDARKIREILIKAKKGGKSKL
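Purified P. pyralis luciferase, 10 nM final, with Km-level 10 uM D-luciferin and 10 uM ATP in 50 mM Tris acetate pH 7.5, 10 mM Mg acetate, 0.01% Tween-20, 0.05% BSA; 6-point qHTS titration about 60 µM downward; luminescence read.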
Rab9 promoter act = qHTS Assay for Rab9 Promoter Activators. Huh7 Rab9 promoter-luciferase reporter, luminescence, 24 h. Potency, µM (series often up to 9.22 µM), for inactives: at the top dose activation, negative = inhibition, usual class: activators. 320,000 tested, 2.8% active; further: % of control where 0% means no effect; nearly all actives have a fitted effect of over 60% in size
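Cell-based reporter: Huh7 stable for Rab9 promoter-driven luciferase, plated in reduced-serum medium with 10% FBS at 1500 cells/well, compound-treated 24 h at 37 °C, luminescence read after 10 min reagent.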
NPC1 prom act = qHTS Assay for NPC1 Promoter Activators; Huh7 NPC1 promoter luciferase reporter, 24 h; 320,000 tested, 2.4% active; Potency, µM (highest dose often 9.22 µM), for the others: at the highest dose activation, usual class: activators; AID 485313, 2010; further: % of control where 0% means no effect; nearly all actives have a fitted effect of over 60% in size
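Luminescence from an NPC1 promoter-driven luciferase reporter in stably transfected Huh7 cells was measured after 24 h compound treatment at 37 °C, followed by 10 min ambient incubation with luciferase detection reagent.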
SMN2 splice up = qHTS Assay for Enhancers of SMN2 Splice Variant Expression; 210,000 tested, 2.8% active; HEK293 SMN2-luciferase splicing reporter, luminescence, 30-36 h; Potency, µM (series often up to 46.1 µM), inactives show top-dose activity change, positive = activation, hits mostly activators; further: % of control where 0% means no effect; nearly all actives have a fitted effect of over 55% in size
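HEK293 cells carry an SMN2 minigene-luciferase reporter in which exon 7 inclusion puts luciferase in frame. Cells were seeded at 2000 cells/well, attached for 10-12 hours, then exposed to compounds for 30-36 hours at 37C before ONE-Glo luminescence.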
Numbers without * were called inactive; ? = inconclusive; nt = no result given; [ ] = another dose, or the depositor's remark. The call rests on the fitted dose curve; in most records, active means well fitted curve in the direction sought with a large enough effect; inconclusive means small, poorly fitted or top-dose-only effect, or another doubt; inactive means no such curve, though single readings can be large; an effect the other way counts as inactive or inconclusive. Potency means the concentration at half of the fitted maximal effect.

SMILES	Luc counter	FLuc counter	Rab9 promoter act	NPC1 prom act	SMN2 splice up
COc1ccc(Cl)cc1NC(=O)c1cc2c(=O)n3ccccc3nc2s1	nt	-9.2%	nt	nt	-6.0%
COc1ccc(OC)c(Cc2nnc(CCC(=O)N3CCCCC3c3nccs3)o2)c1 (stereo not given)	0.5%	23.9µM*	3.55µM*	?	nt
COc1ccc(NC(=O)CSc2ncc3c(n2)-c2cc(Cl)ccc2N(Cc2ccccc2F)S3(=O)=O)cc1	nt	2.8%	nt	nt	nt
COc1ccc(N2CC(NC(=O)C3CCCCC3)CC2=O)cc1OC (stereo not given)	nt	-3.1%	nt	nt	nt
O=C(C1CCN(S(=O)(=O)c2ccc(Cl)cc2)CC1)N1CCCC1	nt	-0.8%	-2.0%	-2.2%	nt
Cc1ccc(NC(=O)c2ncn[nH]2)cc1	-0.9%	16.9µM*	2.2%	10.1%	14.8%
COc1cc(/C=C2/C(=O)NN(c3ccc(Cl)cc3)C2=O)cc(OC)c1O	nt	12µM*	-2.2%	0.2%	nt
N#Cc1c(NC(=O)c2ccco2)sc2c1CCC2	nt	-1.1%	5.2%	-6.4%	nt
O=C(c1ccc2c(c1)OCCCO2)c1cccs1	-5.6%	6.75µM*	2.24µM*	1.12µM*	12.6µM*
O=c1c2c(nc3cc(-c4ccccc4)[nH]n13)CCC2	?	6.01µM*	?	2.82µM*	11.2µM*
Cc1ccc2nc(Cl)c3cc(C(=O)N4CCCC(C)C4)sc3c2c1 (stereo not given)	nt	-3.7%	nt	nt	-14.5%
Oc1ccc(/C=C/c2ccc3ccccc3n2)cc1	?	0.135µM*	?	?	2.82µM*
COc1ccc(/C=C(\C#N)C(=O)NCc2ccccc2)cc1	nt	?	0.3%	1.0%	nt
Cc1noc(-c2ccc(N3CCC(C)CC3)c([N+](=O)[O-])c2)n1	nt	8.49µM*	nt	nt	nt
CCc1nn2c(=O)cc(COC(=O)CNC(=O)c3ccccc3)nc2s1	nt	-2.2%	nt	nt	nt
CN1CCN(c2ccc(NC(=O)c3ccc(-c4ccc(Cl)cc4)o3)cc2)CC1	nt	23.9µM*	-0.5%	1.7%	nt
O=C(/C=C/NNC(=O)c1ccccc1O)c1ccccc1	nt	19µM*	13.8%	18.1%	nt
Cc1ccc(-c2cc(C(=O)NC3CCCCC3)no2)cc1	nt	?	3.55µM*	2.51µM*	nt
COc1ccc(Cl)cc1NC(=O)c1cc(S(=O)(=O)N2CCc3ccccc32)cn1C	nt	-0.5%	nt	nt	nt
CC(C)(C)OC(=O)NCCC(=O)N/N=C/c1cccc2cccnc12	nt	-1.8%	-4.3%	-1.3%	nt
O=C(N/N=C/c1cccnc1)c1ccccc1NS(=O)(=O)c1cccs1	3.7%	?	-1.4%	0.6%	5.0%
Cc1ccc(CNC(=O)[C@@H]2C[C@H]2[C@@H](NP(=O)(c2ccccc2)c2ccccc2)c2ccccc2)o1	2.6%	nt	nt	nt	-10.5%
COc1ccc(C(=O)O/N=C(\N)c2ccccn2)cc1	nt	0.0953µM*	0.398µM*	0.112µM*	nt
Cc1ccc2oc(-c3ccco3)cc(=O)c2c1	-6.2%	9.53µM*	2.82µM*	?	?
N#Cc1ccsc1NC(=O)COC(=O)c1cc2ccccc2cc1O	-5.3%	4.26µM*	3.16µM*	18.5%	22.4µM*
SMILES	Luc counter	FLuc counter	Rab9 promoter act	NPC1 prom act	SMN2 splice up
Cc1ccsc1/C=N\NC(=O)c1cc(C(C)(C)C)[nH]n1	-0.3%	12µM*	2.82µM*	2.82µM*	11.2µM*
CCCc1cc(C(=O)NNC(=S)NCC)c2ccccc2n1	-2.9%	?	-2.5%	-0.8%	-70.0%
Cc1ccc(-c2cn(-c3ccccc3)c(SCC(=O)NC3CCS(=O)(=O)C3)n2)cc1C (stereo not given)	2.9%	?	2µM*	3.16µM*	?
Cc1ccc(Nc2nnc(SCC(=O)Nc3cccc(S(=O)(=O)N4CCCCC4)c3)s2)cc1	2.5%	2.69µM*	17.3%	15.5%	24.4%
CCOC(=O)c1c(NC2OC(=O)c3c2ccc(OC)c3OC)sc(C(=O)OC(C)(C)C)c1C (stereo not given)	0.3%	16.9µM*	21.9%	25.6%	nt
C/C(=N\NC(=O)c1ccccc1)c1c(C)[nH]n(-c2ccccc2)c1=O	nt	-12.9%	-19.9%	-25.2%	nt
Cc1ccccc1-c1nc(CS(=O)(=O)CC(=O)Nc2cccc(C(F)(F)F)c2)c(C)o1	nt	-14.3%	nt	nt	-6.3%
CN(CC(=O)Nc1ccc(N2CCOCC2)cc1)C(=O)c1cc(S(=O)(=O)N(C)C)ccc1Cl	nt	15.1µM*	-0.3%	-1.9%	nt
O=C(Cn1ncc2c([nH]c3ccccc32)c1=O)NCCCN1CCN(c2ccc(F)cc2)CC1	nt	0.9%	nt	nt	nt
CN1CCC[C@@H]1c1cccnc1.O=C(O)c1ccccc1O.O=C([OH2+])c1ccccc1O.O=C([OH2+])c1ccccc1O.[Mn]	-4.0%[7.66 µM]	nt	nt	nt	-0.6%[9.22 µM]
COc1ccc(CCn2c(C)cc(C(=O)COC(=O)c3cnccn3)c2C)cc1	nt	4.8%	1.6%	-1.4%	nt
O=c1c2c3c(sc2nc2n1CCCCC2)CCCCC3	-2.5%	13.5µM*	3.55µM*	3.55µM*	11.2µM*
CC(C)Cc1ccc(/C=C/C(=O)N2CCCCC2)cc1	-4.1%	7.57µM*	0.891µM*	2.51µM*	11.2µM*
Cc1cccc(NC(=O)c2cc(S(=O)(=O)N3CCc4ccccc43)ccc2F)c1C	nt	-5.4%	nt	nt	nt
CCOc1ccccc1CNC(=O)CCc1cn(Cc2ccc(Cl)cc2)c2ccccc12	nt	5.5%	nt	nt	nt
COc1ccc(-c2nnc(Nc3nc4c(OC)cccc4s3)o2)cc1	-1.6%	5.36µM*	-8.9%	6.6%	1.0%
O=C1CN(C(=O)C2CCCCC2)C(c2ccccc2)c2cc(F)ccc2N1 (stereo not given)	nt	-3.5%	nt	nt	-10.9%
COc1cnc(-c2ccccn2)nc1Oc1ccccc1	-3.7%	-2.8%	12.4%	-5.5%	-32.5%
OC1CCN(c2c3c(nc4cc(-c5cccc(F)c5)nn24)CCCC3)CC1	-0.9%	?	7.6%	1.3%	28.9%
Cc1ccc(NC(=O)C2=C(O)c3sccc3N(C)S2(=O)=O)cc1	3.5%	8.49µM*	19.5%	6.0%	?
CCOc1ccccc1CNC(=O)c1ccc(Cn2c(=O)c3cccn3c3cccnc32)cc1	nt	-9.2%	nt	nt	nt
CCc1ccc(C(=O)NNC(=O)CN2C(=O)NC(CC)(c3ccccc3)C2=O)cc1 (stereo not given)	nt	16.9µM*	-1.3%	4.7%	nt
COc1ccc(OC)c(NC(=O)CSc2nnnn2-c2ccc3c(c2)OCO3)c1	0.7%	-1.9%	-4.8%	-4.9%	35.5µM*
Cc1cc(=O)n2[nH]c(-c3ccc(Cl)cc3)cc2n1	-1.1%	12µM*	3.55µM*	?	14.1µM*
O=C(Nc1nc(-c2ccccn2)cs1)c1ccc([N+](=O)[O-])o1	nt	?	-31.5%	0.7%	nt
SMILES	Luc counter	FLuc counter	Rab9 promoter act	NPC1 prom act	SMN2 splice up
CCCn1c(N)c(C(=O)CSc2nc3ccccc3s2)c(=O)[nH]c1=O	-1.8%	-3.2%	15.7%	8.7%	12.6µM*
O=C(c1cc(-c2ccccc2)on1)N1CCCc2ccccc21	2.7%	23.9µM*	?	12.5%	nt
c1ccc2oc(NC3=NCN(CC4CCCO4)CN3)nc2c1 (stereo not given)	-1.6%	16.9µM*	3.98µM*	?	12.6µM*
COc1cccc([C@@H]2Oc3ccc(OC)cc3C(=O)[C@H]2OC(=O)NCCc2ccc(OC)c(OC)c2)c1	-1.2%	nt	nt	nt	11.2µM*
CCCCOc1cccc(C(=O)Nc2ccc(NC(=O)c3ccco3)cc2)c1	nt	-1.7%	3.9%	1.4%	nt
C=CCCC	nt	nt	nt	nt	1.9%
O=C(N/N=C/c1ccccc1OC(=O)c1ccc2c(c1)OCO2)c1ccccc1	3.6%	?	-7.4%	-0.3%	nt
COc1ccc(-c2nc(-c3ccccc3)c(NC(C)(C)C)o2)cc1	1.4%	nt	nt	nt	-6.8%
COCCNc1nc(C)nc2c1nc(-c1ccccc1)n2CCCN1CCCCC1C (stereo not given)	-0.6%	nt	nt	nt	-5.2%
